ALDH1A1 inh – ALDH1A1 (human) enzyme inhibition; P00352; 220,000 compounds, 7.3% hits; Potency, µM (top dose mostly 75.3 µM), for inactives: top-dose activity, negative = inhibition, most hits filed as inhibitors; Purified ALDH1A1, NADH fluorescence, propionaldehyde substrate; active = well fitted inhibition curve with a large enough effect, not every such curve was filed as active; inconclusive = small, poorly fitted or top-dose-only effect, or another doubt; inactive = no such curve, though single readings can be large or run the other way;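 also: plate controls were no enzyme wells and a reference inhibitor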
Target sequence (P00352 whole entry, looked up): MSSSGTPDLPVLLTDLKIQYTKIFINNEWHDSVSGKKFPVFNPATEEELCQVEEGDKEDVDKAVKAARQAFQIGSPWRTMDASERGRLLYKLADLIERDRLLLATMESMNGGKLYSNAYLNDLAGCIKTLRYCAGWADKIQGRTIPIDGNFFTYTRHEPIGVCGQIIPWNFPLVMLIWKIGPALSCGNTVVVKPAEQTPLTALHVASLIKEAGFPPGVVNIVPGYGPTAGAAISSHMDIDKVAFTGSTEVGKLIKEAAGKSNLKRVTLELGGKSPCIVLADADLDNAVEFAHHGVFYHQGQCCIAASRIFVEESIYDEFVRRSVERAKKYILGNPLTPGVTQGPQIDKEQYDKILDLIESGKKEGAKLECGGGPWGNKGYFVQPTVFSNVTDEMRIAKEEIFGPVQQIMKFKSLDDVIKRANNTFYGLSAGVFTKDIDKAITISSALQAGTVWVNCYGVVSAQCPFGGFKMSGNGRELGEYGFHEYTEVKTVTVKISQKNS
HPGD block – inhibitors of human 15-hydroxyprostaglandin dehydrogenase (HPGD); purified HPGD, NADH fluorescence kinetic, PGE2 substrate; Potency, µM, for the others: top-dose activity change, negative = inhibition, actives largely listed as inhibitors; P15428; 150,000 compounds, 4.3% hits; active = well fitted inhibition curve with a large enough effect, not every such curve was filed as active; inconclusive = small, poorly fitted or top-dose-only effect, or another doubt; inactive = no such curve, though single readings can be large or run the other way; also: % is scaled to controls: 0 for no effect and ±100 for the full control effect
Target sequence (P15428 whole entry, looked up): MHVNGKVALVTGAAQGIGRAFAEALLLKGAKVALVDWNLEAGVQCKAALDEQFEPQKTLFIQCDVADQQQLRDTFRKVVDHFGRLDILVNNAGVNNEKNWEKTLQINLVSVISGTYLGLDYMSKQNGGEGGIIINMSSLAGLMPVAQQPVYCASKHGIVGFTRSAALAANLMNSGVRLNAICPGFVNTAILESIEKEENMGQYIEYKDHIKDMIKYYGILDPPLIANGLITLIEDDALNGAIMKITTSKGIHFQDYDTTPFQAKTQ
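20 nM HPGD preincubated 15 min at room temperature with compound in 50 mM Tris-HCl pH 8, 0.01% Tween 20. Started with 1 mM NAD+ and 30 uM prostaglandin E2; NADH fluorescence (360/450 nm) read 5 times over 30-s intervals, last minus first.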
KinaseGlo FLuc – counter-screen: inhibitors of Kinase-Glo firefly luciferase; Q27757; 200,000 compounds, 0.28% hits; Kinase-Glo luciferase, ATP luminescence, 8 min; Potency, µM (doses to about 38.3 µM), inactives show top-dose activity change, negative = inhibition, usual class: inhibitors; also: % is scaled to controls: 0 for no effect and ±100 for the full control effect; nearly all actives have a fitted effect of over 60% in size
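Compounds were added to a substrate mix at pH 7.2 (50 mM imidazole, 10 uM ATP, within the enzyme's linear range), followed by Kinase-Glo detection reagent; luminescence was measured after 8 minutes at ambient temperature.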
HTT aggregate – mutant huntingtin aggregation inhibition. PC12 HttQ103-GFP aggregates, Acumen cytometry, 40 h. Potency, µM (top dose mostly 46.1 µM), without a hit: at the top dose activity change, negative = inhibition, actives largely listed as inhibitors. 220,000 compounds, 1.1% hits; also: % is scaled to controls: 0 for no effect and ±100 for the full control effect; nearly all actives have a fitted effect of over 60% in size
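Inducible Q103 Huntingtin exon 1–GFP PC12 line, 1500 cells/well in phenol red free DMEM with 5% equine and 5% calf serum. Tebufenozide 100 nM induced expression; compounds titrated; aggregates quantified by cytometry.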
HTT ATP protect – Huntington cell model cytoprotection by ATP luminescence | PC12 HTT-Q103 induced, cytoprotection, ATP luminescence, 40 h | Potency, µM (series often up to 56.4 µM), without a hit: cytoprotection (ATP increase), most hits filed as activators | 230,000 compounds, 0.14% hits; also: % of control where 0% means no effect; nearly all actives have a fitted effect of over 45% in size
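Huntington model: PC12 line, ecdysone-inducible HTTQ103 exon1–GFP, tebufenozide 100 nM. Test articles in a dose series. Endpoint luminescence from cellular ATP.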
Lamin A splicing – changes lamin A minigene splicing in HeLa cells; 200,000 compounds, 0.01% hits; HeLa LMNA splicing GFP/RFP minigene ratio, 48 h; Potency, µM (titrated, usually from 46.1 µM), for inactives: at the highest dose ratio change, negative = inhibition, most hits filed as inhibitors; active = well fitted inhibition curve with a large enough effect in the signal ratio, with a control signal flat, not every such curve was filed as active; inconclusive = small, poorly fitted or top-dose-only effect, or effect the other way, or a change in a side signal; the % refers to the signal ratio; also: % is scaled to controls: 0 for no effect and ±100 for the full control effect
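S3 HeLa cells stably expressing lamin A-EGFP splicing minigene plus DsRed2, 600 cells/well, 48 h compound exposure at 37C. Laser-scanning cytometry; analysed as GFP (500-530 nm)/RFP (575-640 nm) total intensity ratio; 0.5% DMSO vehicle.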
Numbers without * were called inactive; u = inconclusive; x = no result given; ! = a repeat was not active; [ ] = another dose, or the depositor's remark. An excerpt weighted towards active compounds, which were near 9% of everything screened. Unless noted, calls follow the shape of the dose curve; as a rule, active = well fitted curve in the direction sought with a large enough effect; inconclusive = small, poorly fitted or top-dose-only effect, or another doubt; inactive = no such curve, though single readings can be large; an effect the other way counts as inactive or inconclusive. Potency is read from the fitted curve at half-maximal effect.

SMILES | ALDH1A1 inh | HPGD block | KinaseGlo FLuc | HTT aggregate | HTT ATP protect | Lamin A splicing
Cc1c(-c2cccc(NC(=O)Nc3ccc(Cl)cc3)c2)nc2ncccn12 | x | x | x | x | x | -7%[46 µM]
CC(=O)N1c2ccc(S(=O)(=O)Nc3ccc(C)c(Cl)c3)cc2CC1C (centres undefined) | x | x | x | x | x | 6%[46 µM]
Cc1ccc(O)c(C(=O)c2cnc3c(c2)c(-c2ccc(F)cc2)c(C#N)c(=O)n3C)c1 | -4% | x | 0% | 13% | 12% | 12%[46 µM]
Cc1ccc(C(=O)NC(=S)NNC(=O)c2ccccc2[N+](=O)[O-])cc1 | 22µM* | 40µM* | 1% | -29% | 25%[10 µM] | u
Cc1sc2nc(C3CC3)nc(SCC(=O)N3CCc4ccccc4C3)c2c1C | 14µM* | u | 1% | 7.1µM* | -8%[10 µM] | -13%
Cc1ccc(O)c(C(=O)c2cnn(C(=O)COc3ccc(Cl)cc3)c2)c1 | 1.8µM* | -29% | 1% | 5.6µM* | 2%[10 µM] | 3%
O=C1c2cccnc2-c2ncccc21 | -14% | -20% | -4% | 11% | 3% | 8%
Cc1ccc(S(=O)(=O)NCc2ccc(C(=O)NCc3cccnc3)cc2)cc1 | u | x | 0% | 0% | x | x
CC(C)COc1ncnc2c1sc1nc3c(cc12)COC(C)(C)C3 | x | x | x | -14%[9.22 µM] | 0%[10 µM] | x
CC(C)NC(=O)c1cnn2c1NC(c1cccs1)CC2C(F)(F)F (centres undefined) | 1% | -11% | -2% | -13% | -10%[10 µM] | -7%
Cc1nnc(N/N=C\c2ccc(-c3ccccc3[N+](=O)[O-])o2)n1N | 20µM* | -17% | 0% | 6% | 2%[10 µM] | -4%
COc1ccc(C2CC(c3cccs3)=NN2C(=O)CSC2=NN3CCCC(=O)N=C3S2)cc1 (centres undefined) | u | -14% | 4% | 18% | 13%[10 µM] | -14%
CCOC(=O)Cn1nnnc1C(CC)N(Cc1cccs1)Cc1cc2cc(C)ccc2[nH]c1=O (centres undefined) | u | u | 0% | -25% | 2% | -6%
CC(CN1c2ccccc2Sc2ccccc21)N(C)C (centres undefined) | u | -26% | 0% | 28µM*! | -187% | u
CCn1c(/C=C/N(C)c2ccccc2)[n+](CC)c2ccc(Cl)cc21 | u | -14% | 0% | 4.5µM* | -59%[10 µM] | u
CCc1nnc(NC(=O)Nc2ccc(Cl)cc2)s1 | 4% | x | -2% | 6%[9.22 µM] | -8%[10 µM] | -2%[46 µM]
O=C(CCN1CCCC1)c1cccs1 | x | x | x | 1%[9.22 µM] | -2%[10 µM] | x
Cc1nc(SCn2nnc3ccccc3c2=O)c2c(C)c(C)sc2n1 | -6% | -10% | 2% | -2% | -2% | 5%
CCC(C(=O)OCC(=O)Nc1cc(Cl)cc(Cl)c1)c1ccccc1 (centres undefined) | 9% | -12% | -1% | -18% | 9%[10 µM] | u
O=C(CNc1cccc(C(F)(F)F)c1)N/N=C/c1ccccc1C(=O)O | 6% | x | x | -4%[9.22 µM] | 0%[10 µM] | x
COc1cc(OC)cc(C(=O)NCC(=O)OC2CCOC2=O)c1 (centres undefined) | 6% | -3% | 0% | -5% | 2%[10 µM] | 0%
O=C1OC(c2ccccc2)/C(=C(/O)c2ccccc2)C1=O (centres undefined) | 0.79µM* | -18% | 2% | -6% | u | 8%
CCOc1ccccc1NC(=O)NS(=O)(=O)c1ccc(C)cc1 | 9% | 0% | -2% | 7% | -3% | -5%
CCn1ncc(C(=O)Nc2cc(C)on2)c1C | 19% | 1% | 1% | -4% | -10% | 4%
CCOC(=O)C1CCN(Cc2ccc(O)c3ncccc23)CC1 | u | -6% | -1% | -8% | -35% | -10%
SMILES | ALDH1A1 inh | HPGD block | KinaseGlo FLuc | HTT aggregate | HTT ATP protect | Lamin A splicing
Fc1ccccc1COc1cccc(/C=N/n2cnnc2)c1 | 1% | -22% | -1% | u | -14% | u
CC(NC(=O)OC(C)(C)C)C(=O)Oc1cc2oc(=O)cc(-c3ccccc3)c2cc1Cl (centres undefined) | u | u | 0% | 6.3µM* | -27%[10 µM] | -29%
Cc1cc(C)c(OCC(=O)Nc2ccc(NC(=O)c3ccco3)cc2)c([N+](=O)[O-])c1 | -4% | -10% | 0% | 23% | x | -2%
CNC(=O)c1ccc(Nc2nnc(-c3ccc(C)c(S(=O)(=O)NCC4CCCO4)c3)c3ccccc23)cc1 (centres undefined) | u | 25µM* | 1% | 20% | 39%[10 µM] | -21%
CC1(C)CC(=O)C(CC2=C(O)CC(C)(C)CC2=O)=C(O)C1 | 8.9µM* | -12% | -4% | -1% | -6%[1.9 µM] | -1%
CN(Cc1cccnc1)C(=O)CC1C(=O)NCCN1Cc1ccc(-c2ccccc2)cc1 (centres undefined) | 16µM* | x | -9% | 5% | -27% | x
O=C(c1ccc2c(c1)C(=O)N(Cc1ccco1)C2=O)N1CCOCC1 | u | -6% | -3% | 6% | 17% | 15%
Cc1cc(Br)cc(Cl)c1OCC(=O)NC(=O)NCc1ccccc1 | 16% | -1% | 0% | -2% | 2%[10 µM] | -10%
c1cncc(-c2nnc(-c3cccnc3)nn2)c1 | 11µM* | 8.9µM* | -10% | u | -123%[10 µM] | u
CCc1cccc(NC(=S)Nc2ccc(CN3CCOCC3)cc2)c1 | u | x | 0% | -12% | 8% | 12%[46 µM]
CCOc1cc(/C=C2\SC(=S)N(Nc3ccccc3)C2=O)ccc1O | 11µM* | -13% | -9% | -1% | -60% | 2%
CCn1c(SCC(=O)Nc2cc(C)on2)nnc1-c1ccccc1 | -1% | 1% | 4% | -9% | 16%[10 µM] | -8%
CC(C)CNC1=CC(=O)CC(c2ccco2)C1 (centres undefined) | 14µM* | -24% | -9% | 16% | 4% | -1%
O=C(c1cc2cc([N+](=O)[O-])ccc2oc1=O)N1CCN(c2ncccn2)CC1 | 0% | -4% | -1% | 0.71µM* | u | 3%
Cc1ccc(-n2c(C)cc(/C=c3/sc4nc5ccccc5n4c3=O)c2C)cc1 | u | -15% | -5% | 5% | -26% | 4%
COc1ccc(-c2cc(CNC(=O)CCl)on2)cc1 | u | -6% | -5% | 18µM* | -41% | u
CCC(C)NC(=O)c1ccc(CSc2nc3ccncc3n2Cc2ccc(F)cc2)cc1 (centres undefined) | -14% | u | 0% | -9% | x | -8%
Cn1nnnc1SCC(=O)c1ccco1 | 40µM* | -9% | -3% | 14% | 8% | 4%
COc1ccc(N2C(=O)CC(Sc3nc4ccccc4s3)C2=O)cc1OC (centres undefined) | 3.5µM* | x | -3% | 16%[9.22 µM] | 3%[10 µM] | u
COc1c(C)cc(C(=O)C2CCCN(C(=O)/C=C/c3ccccn3)C2)cc1C (centres undefined) | 14µM* | x | 0% | -4% | -1% | x
CCOc1ccccc1NC(=O)COn1nnc2ccc(Cl)cc21 | 16µM* | u | 2% | 13% | -121% | 19%

Source: PubChem BioAssay (National Center for Advancing Translational Sciences (NCATS))
